PubChem BioAssay (EPA / NIEHS)
Results filed as inconclusive are left out. The source made the active and inactive calls. The calls were made as follows, unless noted: active = hit-call score of the fitted dose curve at least 0.9, where 1 is the maximum; inconclusive = response in the unintended direction; inactive = score below 0.9.

Key:
[1] = CEETOX_H295R_11DCORT_noMTC: CeeTox H295R High-throughput Steroidogenesis Assay for 11-Deoxycortisol (11DCORT), maximum tolerated concentration (MTC) filtered results only (AID 2283911; active = hit-call score of the fitted dose curve at least 0.9, where 1 is the maximum; inactive = score below 0.9); conditions: actives raise or lower the signal
Outline: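 H295R, OECD 456-based; 10 uM forskolin 48 h → compound (0.1% DMSO) 48 h → medium extracted, 11DCORT by LC-MS/MS. Gain/loss vs DMSO control, all concentrations kept regardless of MTT viability.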

[2] = CEETOX_H295R_OHPREG_noMTC: CeeTox H295R High-throughput Steroidogenesis Assay for OH-Pregnenolone (OHPREG), maximum tolerated concentration (MTC) filtered results only (AID 2283912; active = hit-call score of the fitted dose curve at least 0.9, where 1 is the maximum; inactive = score below 0.9); conditions: actives raise or lower the signal
Outline: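 H295R cells prestimulated 48 h with 10 uM forskolin, then exposed 48 h to compound (0.1% DMSO). 17alpha-hydroxypregnenolone in medium measured by MTBE extraction and HPLC-MS/MS; bidirectional fit vs DMSO, concentrations not MTT/MTC-filtered.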

[3] = CEETOX_H295R_OHPROG_noMTC: CeeTox H295R High-throughput Steroidogenesis Assay for OH-Progesterone (OHPROG), maximum tolerated concentration (MTC) filtered results only (AID 2283914; active = hit-call score of the fitted dose curve at least 0.9, where 1 is the maximum; inactive = score below 0.9); conditions: actives raise or lower the signal
Outline: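 H295R cells prestimulated 48 h with 10 uM forskolin, then exposed 48 h to chemical (0.1% DMSO final). 17alpha-hydroxyprogesterone in medium quantified by HPLC-MS/MS after MTBE extraction; bidirectional fitting versus DMSO, concentrations not MTC-filtered.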

[4] = test system: Sodium/Iodide Symporter (NIS), SLC5A5 (gene 6528); assay: CPHEA_Stoker_NIS_Inhibition_RAIU: CPHEA's Radioactive Iodide Uptake (RAIU) Assay for Sodium/Iodide Symporter (NIS) Inhibition, Stoker and Laws Labs (AID 2283841)
Outline: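 hNIS-HEK293T-EPA cells incubated 2 h at room temperature with compound (0.001–100 uM, 0.5% DMSO) and 329 pM final 125I in HBSS/10 mM HEPES, pH 7.4. Intracellular 125I counted; normalised to DMSO maximal uptake, triplicate, three biological replicates.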

[5] = CPHEA_Stoker_NIS_Cytotoxicity: Cytotoxicity Assessment for CPHEA's Radioactive Iodide Uptake (RAIU) Assay for Sodium/Iodide Symporter (NIS) Inhibition, Stoker and Laws Labs (AID 2283897)
Outline: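 hNIS-HEK293T-EPA cells, human NIS expressed in HEK293T, treated 2 h with chemicals (0.001–100 uM, 0.5% final DMSO). ATP content read by CellTiter-Glo luminescence; loss of signal analysed relative to DMSO.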

[6] = CEETOX_H295R_ANDR_noMTC: CeeTox H295R High-throughput Steroidogenesis Assay for Androstenedione (ANDR), maximum tolerated concentration (MTC) filtered results only (AID 2283915; active = hit-call score of the fitted dose curve at least 0.9, where 1 is the maximum; inactive = score below 0.9); conditions: actives raise or lower the signal
Outline: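 H295R cells, passage 10 or below, prestimulated 48 h with 10 uM forskolin, then exposed 48 h to chemical in 0.1% DMSO. Medium androstenedione extracted with MTBE, quantified by HPLC-MS/MS; concentrations not MTC-filtered; bidirectional fit versus DMSO.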

In the case of c1ccc2cc3ccccc3cc2c1, the outcome [1] is reported as “inactive”, the outcome [2] is reported as “inactive” and the outcome [3] is reported as “inactive”.

With c1ccc(C(O[C@@H]2CCCN(CCc3ccc4c(c3)OCO4)C2)c2ccccc2)cc1 the outcome [4] was “inactive” and the outcome [5] was “inactive”.

For CCCCC(CC)C(=O)OCCOCCOCCOC(=O)C(CC)CCCC (stereo not drawn), the outcome [4] was “inactive” and the outcome [5] was “inactive”.

In the case of CCc1ccc(O)c(C(C)(C)C)c1, the outcome [4] is reported as “inactive” and the outcome [5] is reported as “inactive”.

With COc1cc(C(C)C)c2c(c1)S(=O)(=O)N(COc1cc(=O)n3cccc(OCCN4CCCCC4)c3n1)C2=O the outcome [4] was “inactive” and the outcome [5] was “inactive”.

In the case of Cc1nc(-c2ccccn2)ncc1C(=O)Nn1cc(C)c2cc(F)ccc21, the AC50 [1] is reported as 13.2 µM (active), the AC50 [2] is reported as 4.1 µM (active) and the AC50 [3] is reported as 8.28 µM (active). The AC50 [6] was 22.5 µM (active).

With CC(C)c1nnc2ccc(-c3ocnc3-c3cc(F)ccc3F)cn12 the outcome [4] was “inactive” and the outcome [5] was “inactive”.

With Cn1cc[nH]c1=S the outcome [4] was “inactive” and the outcome [5] was “inactive”.

With O=S(=O)(O)c1ccc(N=Nc2c(O)ccc3cc(S(=O)(=O)O)ccc23)cc1 the outcome [1] was “inactive”, the outcome [2] was “inactive” and the outcome [3] was “inactive”.

In the case of CCCCCCCCCCCCCCCCOS(=O)(=O)O, the outcome [5] is reported as “inactive”.
